According to PubChem BioAssay AID463173 (ICCB-Longwood Screening Facility, Harvard Medical School, 2010):
Out of some 52,000 compounds screened, about 4,300 (8.3%) were called active. This is one part of a sample in which actives are shown more often than they occur. Rule as the data show it: active = survival mostly below about 52% (no sharp cut-off); inactive = mostly above about 56%.

Tested on: DeltatarO mutant
Experiment: S. aureus survival, RN4220 and DeltatarO strains – OD600, teichoic acid synthesis inhibitors, primary screen (AID 463173)
Details: S. aureus RN4220 wild type/DeltatarO growth, OD600, 18 h, stronger effect = lower value, screened at 18.75 µg/mL (by protocol)

Structure (SMILES) | survival
CCCN(C(=O)Nc1cn(CC(C)C)c(=O)c2ccccc12)c1ccc(F)cc1 | 82% (inactive)
COc1ccc(S(=O)(=O)CCc2nc3ccccc3n2CC(=O)O)cc1 | 113% (inactive)
CCCc1nn2c(=O)cc(COC(=O)c3ccco3)nc2s1 | 77% (inactive)
COc1ccc(N2CC(NC(=O)Cc3cccs3)CC2=O)cc1OC (configuration not stated) | 94% (inactive)
CCOC(=O)c1ccc(NC(=O)C(CC)Sc2nc3ccncc3[nH]2)cc1 (configuration not stated) | 128% (inactive)
CCS(=O)(=O)CCSc1nc(-c2ccc(Br)cc2)cc(-c2ccccc2)c1C#N | 85% (inactive)
CN(C)CCN(C(=O)c1ccco1)c1nc2c(F)cc(F)cc2s1 | 72% (inactive)
COc1cc(C2c3c(-c4ccccc4O)n[nH]c3C(=O)N2CCO)ccc1OCC(C)C (configuration not stated) | 99% (inactive)
CCn1c2ccccc2c2cc(CN3CCN(Cc4ccc(Br)cc4)CC3)ccc21 | -1% (active)
CCc1cccc2sc(N3CCN(C(=O)C4CC4)CC3)nc12 | 94% (inactive)
O=C(Nc1ccccn1)C(=NO)C(=O)Nc1ccccn1 | 98% (inactive)
CCOc1ccc(NC(=O)CSc2oc(-c3ccco3)nc2S(=O)(=O)c2ccccc2)cc1 | 101% (inactive)
CCCCOc1ccc(Cn2c(=O)sc3ccccc32)cc1 | -1% (active)
CC1CCN(c2nc3ccccc3nc2SCC(=O)Nc2ccccc2C(C)C)CC1 | -1% (active)
Cc1ccc(NC(=O)C(=O)NCC(c2ccc3c(c2)OCO3)N2CCN(C)CC2)cc1C (configuration not stated) | 68% (inactive)
COCCCN1C(=O)c2[nH]nc(-c3cc(C)ccc3O)c2C1c1ccc(F)cc1 (configuration not stated) | 66% (inactive)

Structure (SMILES) | survival
COC(=O)c1scc(-c2ccc(C)cc2)c1S(=O)(=O)N1CCN(c2ccccc2)CC1 | 72% (inactive)
CCCCN(CC)C(=O)c1nn(-c2ccc(OC)cc2)c(=O)c2c1c1ccccc1n2C | 82% (inactive)
CCOc1ccc(CCNC(c2nnc(-c3ccccc3)o2)c2ccccc2Cl)cc1OCC (configuration not stated) | 1% (active)
COc1ccccc1NC(=O)N1CCNCC1 | 73% (inactive)
O=C(CCc1nc2cccnc2n1Cc1ccccc1)NCc1cccc(Cl)c1 | 51% (active)
CCC(C)NC(=O)c1cccc(NC(=O)c2nsc3ccccc23)c1 (configuration not stated) | 74% (inactive)
Cc1ccc(S(=O)(=O)Cc2ccc(C(=O)NCCc3ccc(Cl)cc3)o2)cc1 | 56% (inactive)
CCc1ccc(CNC(=O)Cn2c(-c3cccs3)cc3cc(F)ccc32)cc1 | 119% (inactive)
CC1(C(=O)C[n+]2cccc(C(N)=O)c2)CCC(=O)O1 (configuration not stated) | 92% (inactive)
CN(C(=O)CCc1nc(-c2ccccc2F)no1)c1ccc(Cl)cc1 | 56% (inactive)
COc1cccc(NC(=O)NCc2ccc3c(c2)CCN3C(=O)c2ccccc2)c1 | 52% (active)
Cc1ccccc1Nc1c(-c2ccco2)nc2c(C)cccn12 | 25% (active)
CCN(CC)CCCNC(=O)C1CCN(S(C)(=O)=O)CC1 | 85% (inactive)
COc1cc(NC(=O)c2cccc3c2C(=O)N(C2CCCCC2)C3)cc(OC)c1OC | 53% (inactive)
Cc1ccc2nc(Cl)c3cc(C(=O)NC4CCCCC4)sc3c2c1 | 52% (inactive)
COc1ccc(NC(=O)NC(C)c2c(-n3cccc3)sc3c2CCN(C)C3)c(OC)c1 (configuration not stated) | 70% (inactive)
